Screening results from PubChem.
The list is not random: actives were taken first. Their share in the collection is about 2.7%.
CF NFkB inh = inhibitors of PAF-induced NF-kB signaling, primary screen, cell-based, GFP fluorescence, uHTS | inhibition, % at 5 µM | 360,000 compounds, 0.86% hits | KKLEB NF-kB-GFP reporter, GFP fluorescence overnight;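 active = at least 50% inhibition at 5 µM, scaled per plate between neutral and stimulator controls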;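 note: PAF is a Pseudomonas aeruginosa culture filtrate used as stimulus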
Peg3 prom inh = Peg3 promoter-driven luciferase inhibitors, primary screen, cell-based, HeLa, luciferase luminescence; 360,000 compounds, 1.7% hits; inhibition, % at 20 µM; HeLa PEG-Prom luciferase reporter, overnight;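 active = inhibition of at least 50% at 20 µM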
Shn3 3UTR inh = reduction of Shn3 3'UTR firefly luciferase signal, primary screen, Schnurri-3 inhibitor project, cell-based, Clone20 osteoblasts, set 2; 360,000 compounds, 0.52% hits; inhibition, % at 12.5 µM; AID 588674, 2011; Clone20 osteoblast Shn3 3'UTR firefly luciferase, 24 h;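 active = mean inhibition of at least 75% with every replicate also reaching 75%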
TRPM1 prom inh = inhibitors of MITF-dependent TRPM1 promoter reporter, primary screen, cell-based, SK-MEL-5, single point, luciferase; SK-MEL-5 TRPM1 promoter luciferase, 24 h; inhibition, % at 12.5 µM; 330,000 compounds, 0.83% hits;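 active = mean inhibition across replicates of 60% or more, whatever share of single replicates reaches that level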
KKLEB cytotox = cytotoxicity in KKLEB CF airway cells, primary screen, cytotoxicity control for CF NF-kB inhibitor project, cell-based, uHTS, fluorescence assay plates; KKLEB CF airway cells viability, ATPlite luminescence, overnight; stronger effect = lower value; cells stimulated with P. aeruginosa culture filtrate; activity change (cytotoxicity), % at 5 µM; 360,000 compounds, 0.36% hits;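 active = corrected activity change at or below -50% at 5 µM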
HIF-2a block = HIF-2a reporter inhibitors, primary screen, luminescence, 786-0 RCC cells. 786-0 RCC cells HIF-2a reporter, luciferase luminescence, overnight. inhibition, % at 18.8 µM. 360,000 compounds, 0.72% hits. AID 624352, 2012;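 active = inhibition of the luminescence signal of 40% or more relative to plate controls, in a single-dose primary screen at 18.75 µM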
CF NFkB inh conf = inhibitors of PAF-induced NF-kB signaling, retest, confirmation, cell-based, GFP fluorescence, single concentration | shares compounds with CF NFkB inh | KKLEB CF airway cells, overnight | inhibition, % at 5 µM | 1,300 compounds, 64% hits; in the data active = inhibition above about 40%;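 note: stimulus PAF is a Pseudomonas aeruginosa filtrate and not platelet activating factor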
Numbers stand for hits; – = inactive; · = no result shown.

SMILES	CF NFkB inh	Peg3 prom inh	Shn3 3UTR inh	TRPM1 prom inh	KKLEB cytotox	HIF-2a block	CF NFkB inh conf
Cc1cc(Br)cc(Br)c1OCC(=O)NNC(=O)c1ccoc1C	–	–	–	–	–	–	·
Cc1ccc(NC(=O)CSc2ncnc3ccccc23)cc1S(=O)(=O)N1CCOCC1	56	–	–	–	–	–	73
COc1cccc(-c2c(C(=O)N/N=C/c3sccc3C)nnn2-c2nonc2N)c1	50.2	–	–	–	–	–	–
NC(=O)c1nc(-c2cccs2)nc2c1[nH]c(=O)n2-c1ccc(F)cc1	53.0	–	–	–	–	–	–
Cc1cc(C)c(O)c(CN(C)Cc2cc(Cl)cc(Cl)c2O)c1	60.3	–	–	–	–	–	74.8
CCN=c1scc(-c2cccs2)n1/N=C/c1cc(OC)ccc1O	–	–	–	–	–	–	·
CNC(=O)NNC(=O)c1nc(-c2ccccc2)c(C)o1	–	–	–	·	–	–	·
CCCC[C@@H]1CNCCN1CCc1cc(C(F)(F)F)cc(C(F)(F)F)c1	–	–	–	–	–	–	·
O=C(O)CSCC(=O)Nc1ccc(Cl)cc1C(F)(F)F	–	–	–	–	–	–	·
O=C(CN1C(=O)S/C(=C\c2ccccc2)C1=O)NNC(=O)c1ccccc1O	–	–	–	–	–	–	·
N#Cc1cccc(S(=O)(=O)NCc2nnc3ccccn23)c1	–	–	–	–	–	–	·
COc1ccc(N(CC(=O)NCCC2=CCCCC2)S(=O)(=O)c2ccc(C)cc2)cc1OC	–	–	–	–	–	–	·
CN1C2C=CC(=O)C1C1C(=O)N(c3ccccc3)C(=O)C12 (centres undefined)	62	–	–	·	–	–	–
CC(NC(=O)c1c(O)c2ccccc2[nH]c1=O)c1ccccc1 (centres undefined)	–	–	–	–	–	–	·
COc1ccc(OCC(O)Cn2c(=N)n(CCN3CCCCC3)c3ccccc32)cc1 (centres undefined)	–	–	–	–	–	–	·
CCOc1ccc(C(C(=O)NC2CCCC2)N(C(=O)c2snc(C(N)=O)c2N)c2cccc(O)c2)cc1 (centres undefined)	75.0	52.7	–	–	–	–	69.8
COc1ccc2[nH]c3c(c2c1)CC(C)NC3=O (centres undefined)	61	–	–	–	–	–	71
Cc1ccccc1Nc1nc(N)nc(COC(=O)c2ccccc2)n1	–	–	–	–	–	–	·
CCOC(=O)c1ccc2c(c1)nc(SC/C(O)=C(\C#N)c1nc3ccccc3[nH]1)n2CC	66.3	–	–	–	–	–	59.0
CC(C)CN(C(=O)COC(=O)c1cccnc1Cl)c1c(N)n(Cc2ccccc2)c(=O)[nH]c1=O	–	–	–	–	–	–	·
COc1ccc(-c2oc3ccc(-c4ccc5c(c4)OCO5)cc3c2C#CC2(O)CCCCC2)cc1	60.6	–	–	–	–	–	52.9
Cc1ccc(S(=O)(=O)n2cc(-c3ccccc3)c3ccccc32)cc1	53	–	–	–	–	–	78
Cc1cc(C)nc(Sc2ncnc(N)c2[N+](=O)[O-])n1	63	–	–	–	–	–	63
Cc1ccc2nsnc2c1S(=O)(=O)Nc1ccccc1C(=O)O	–	–	–	–	–	–	·
COc1nc(Cl)cn(-c2ccc(C)cc2)c1=O	–	–	–	–	–	–	·
SMILES	CF NFkB inh	Peg3 prom inh	Shn3 3UTR inh	TRPM1 prom inh	KKLEB cytotox	HIF-2a block	CF NFkB inh conf
CCC(c1nnnn1-c1ccc2c(c1)OCCO2)N1CCN(c2ncccc2C(F)(F)F)CC1 (centres undefined)	·	·	·	·	·	–	·
CC1(C)CC(=O)C=C(NC2=CC3OC(c4ccccc4)OCC3OC2=O)C1 (centres undefined)	72.4	63.6	–	70.8	–	–	52.4
C[C@H](CO)N1C[C@H](C)[C@@H](CN(C)C(=O)Nc2ccc(C(F)(F)F)cc2)Oc2c(NC(=O)NC3CCCCC3)cccc2C1=O	–	–	–	–	–	–	·
COc1ccccc1NC(=O)Nc1ccc(CC#N)cc1	–	–	–	–	–	–	·
COc1cccc(CNC(=O)CCCc2c[nH]c3ccccc23)c1	–	–	–	–	–	–	·
O=C(Nc1nc2ccccc2s1)c1ccc([N+](=O)[O-])o1	–	–	–	–	–	–	·
COCCCNC(=O)[C@H](CSCc1ccccc1)N1Cc2ccccc2C1=O	–	–	–	–	–	–	·
CN(C)CCN(C(=O)c1ccc(S(=O)(=O)N2CCCC2)cc1)c1nc2ccc(Br)cc2s1	–	–	–	–	–	–	·
O=C(NCCN1CCN(c2ccccc2)CC1)c1cccc(Br)c1	52.3	–	–	–	–	–	52.9
Nc1nc(/C=C/c2cccnc2)nc(-c2ccccc2O)n1	91.1	–	–	–	–	–	74.6
C=CCOCC(O)Cn1c(N2CCCC2)nc2c1c(=O)[nH]c(=O)n2C (centres undefined)	–	–	–	–	–	–	·
OCCN1CCN(c2ncnc3ccc(Br)cc23)CC1	53.1	–	–	–	–	–	67.0
COc1cccc(C(=O)NNS(=O)(=O)c2ccccc2)c1	–	–	–	·	–	–	·
O=C(Cn1c(CCCO)nc2ccccc21)Nc1ccccc1-c1ccccc1	–	–	–	–	–	–	·
Cc1cc2ccccn2c1C(=O)c1ccc(NN)c([N+](=O)[O-])c1	55.8	–	–	–	–	–	–
Cn1c(=O)c2c(ncn2CC(=O)OCC(=O)Nc2cccc(C#N)c2)n(C)c1=O	–	–	–	·	–	–	·
O=C(COC(=O)c1ccccc1)Nc1ncc([N+](=O)[O-])s1	–	–	–	–	–	–	·
COc1ccc(NC(=O)CSc2nc(C3CC3)nc3ccccc23)cc1	53.0	–	–	–	–	–	–
Clc1ccc(-n2nnc(-c3nccs3)n2)cc1Cl	–	–	–	–	–	–	·
CCOC(=O)C1=C(CC)Nc2ccccc2N=C1NC(=O)c1oc2ccccc2c1C	76.2	64.4	–	–	–	–	94.8
COC(=O)c1cn(NC(=O)C2CCC(C)CC2)c(=O)c2ccccc12 (centres undefined)	–	–	–	–	–	–	·
O=C(N/N=C/c1ccccc1O)c1ccncc1	–	–	–	–	–	–	·
